KB-V1 cytotox – qHTS assay for MDR1-selective chemotherapeutics: Primary screen using the drug-selected MDR subline cells KB-V1; KB-V1 MDR cells viability, CellTiter-Glo, 72 h; Potency, µM (titrated, usually from 46.1 µM), usual class: cytotoxic; 400,000 tested, 3.4% active; AID 1347076, 2019; also: nearly all actives have a fitted effect of over 60% in size
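KB-V1 cells (P-gp-expressing MDR subline of KB-3-1) in phenol-red-free DMEM with 10% FBS were exposed to library compounds over a concentration series for 72 h at 37 degrees C. Viability read by CellTiter-Glo luminescence; concentration-effect curves fitted after normalization.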
HT1080 IDH1KD tx – qHTS for induction of synthetic lethality in tumor cells producing 2HG: qHTS for the HT-1080-IDH1KD cell line; HT-1080 IDH1 knockdown viability, ATP luminescence, 48 h; Potency, µM (top dose mostly 46.1 µM), most hits filed as cytotoxic; 360,000 tested, 2% active; AID 686971, 2013
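Using the IDH1-knockdown HT-1080 line run in the same batch and compound series as the NT line, viability after 48 h at 37 °C was determined by CellTiter-Glo luminescence and expressed as % activity.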
ATXN2 expr inh – Primary qHTS for Inhibitors of ATXN expression; AID 1745845, 2022; Potency, µM (series often up to 57 µM), actives largely listed as inhibitors; HEK-293 ATXN2-luciferase reporter, luminescence, 24 h; 360,000 tested, 0.72% active; also: nearly all actives have a fitted effect of over 55% in size
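qHTS (up to 57 uM final) was run with 24 h compound exposure of reporter cells at 37 °C. Each well was multiplexed: SteadyGlo luminescence measured ATXN2-luciferase expression after a fluorogenic Gly-Phe-AFC viability readout (25 uM final).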
ATXN viability – Viability Counterscreen for Primary qHTS for Inhibitors of ATXN expression; S2 cells (HEK-293 line with an ATXN2-luciferase reporter) viability, CellTiter-Fluor protease fluorescence, 24 h; Potency, µM (series often up to 56.7 µM), most hits filed as cytotoxic; 400,000 tested, 0.49% active; AID 651635, 2014; also: nearly all actives have a fitted effect of over 40% in size
HT1080-NT tox – qHTS for induction of synthetic lethality in tumor cells producing 2HG: qHTS for the HT-1080-NT fibrosarcoma cell line | HT-1080-NT fibrosarcoma viability, CellTiter-Glo ATP luminescence, 48 h | Potency, µM (highest dose often 46.1 µM), most hits filed as cytotoxic | 360,000 tested, 1.6% active;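 also: NT is the 2HG producing partner of a matched IDH1 knockdown line; nearly all actives have a fitted effect of over 55% in size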
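Toxicity toward the 2HG-producing NT line was scored as %Activity, normalised to DMSO and no-cell wells, from CellTiter-Glo luminescence after 48 hours' treatment.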
KB-3-1 cytotox – qHTS assay for MDR1-selective chemotherapeutics: Primary screen using the parental adenocarcinoma cell KB-3-1; 400,000 tested, 1.4% active; Potency, µM (doses to about 46.1 µM), usual class: cytotoxic; KB-3-1 viability, CellTiter-Glo ATP luminescence, 72 h; also: nearly all actives have a fitted effect of over 60% in size
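Parental KB-3-1 adenocarcinoma cells in phenol-red-free DMEM with 10% FBS were pin-treated with compounds at several concentrations, incubated 72 h at 37 °C, and viability read by CellTiter-Glo luminescence; concentration-effect curves were fitted after normalization.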
Hits are given with their value; - = inactive; ? = inconclusive; . = not tested or not shown; [ ] = remark or other dose. A selection: hits, their analogues and other compounds. The true share with any hit is near 6.2%. Calls follow the shape of the dose curve; as a rule, active = well fitted curve in the direction sought with a large enough effect; inconclusive = small, poorly fitted or top-dose-only effect, or another doubt; inactive = no such curve, though single readings can be large; an effect the other way counts as inactive or inconclusive.

SMILES	KB-V1 cytotox	HT1080 IDH1KD tx	ATXN2 expr inh	ATXN viability	HT1080-NT tox	KB-3-1 cytotox
Cc1nn(Cc2ccccc2Cl)c2sc(C(=O)OC3CCCC3=O)cc12 (centres undefined)	6.5µM	-	-	-	-	-
OCC1CCCN(c2nc3cc4c(cc3cc2CNCc2cccc(C(F)(F)F)c2)OCO4)C1 (centres undefined)	.	.	.	-	.	.
O=C(c1ccc2c(=O)n3c(nc2c1)CCCCC3)N1CCN(c2ccccc2)CC1	-	-	-	-	-	-
COCC1CCCN(Cc2ccc3c(c2)CN(C(=O)c2cnn(C(C)C)c2)CCO3)C1 (centres undefined)	.	.	.	-	.	.
COc1ccc(-c2oc3ccc(N4CCOCC4)cc3c2C#Cc2ccc(N)cc2)cc1	?	23.1µM	-	-	16.4µM	?
CSc1ccc(S(=O)(=O)Nc2ccc3c4c(cccc24)CC3)cc1	15µM	?	-	-	?	18µM
COc1cccc(/C=N/Nc2nnc3c(n2)[nH]c2ccccc23)c1OC	-	-	-	-	-	?
CC(=O)NC(c1ccc(Cl)cc1)c1ccc2cccnc2c1O (centres undefined)	?	?	.	?	?	-
O=S(=O)(c1ccccc1)c1nnn2c1nc(NC1CCCCC1)c1sccc12	-	.	.	.	.	-
CCCOc1ccc(F)cc1-c1cc(C(=O)Nc2ccc(C)c(NS(C)(=O)=O)c2)[nH]n1	23µM	?	-	-	?	?
CN(C)c1ccc(/C=C2/C[N+](C)(C)C/C(=C/c3ccc(N(C)C)cc3)C2=O)cc1	-	16.4µM	-	13.4µM	?	16.4µM
COc1ccc(NC(=O)CCN2C(=O)C3C4CCC(C4)C3C2=O)cc1 (centres undefined)	-	?	-	?	-	-
COc1cc(OC)cc(C(=O)NNC(=O)c2nn(C)c(=O)c3ccccc23)c1	13µM	-	-	-	-	?
COc1ccc(-c2nc3cc(C)ccc3cc2CN(C(=O)c2cc(C)nn2C)C2CC2)cc1OC	.	.	.	-	.	.
CCCC(=O)NC(=S)Nc1c(C)cc(Br)cc1C	?	-	-	-	-	18.4µM
O=C(/C=C/c1ccccn1)c1cc(Cl)cc(Cl)c1O	?	?	?	-	16.4µM	?
CC(C)(C)c1ccc(-c2nc(-c3ccncc3)no2)cc1	16.4µM	?	-	-	-	?
Fc1ccc(CSc2ccc(-c3ccc4c(c3)OCO4)nn2)cc1	?	?	-	?	-	?
CCC(=O)N1CCc2cc(S(=O)(=O)NC(C(=O)NCCc3ccc(Cl)cc3)C(C)C)ccc21 (centres undefined)	-	.	-	-	.	-
O=c1cc(Nc2ccc3c(c2)OCO3)[nH]c(=O)n1-c1ccc(Br)cc1	?	35µM	-	-	?	-
COc1cccc(C(=O)NCc2nc(-c3ccccc3)no2)c1OC	-	.	-	-	.	-
CCOC(=O)c1cc2c(=O)n3ccccc3nc2n(CC2CCCO2)c1=NC(=O)c1cccc(C)c1 (centres undefined)	?	.	-	-	.	-
Cc1ccc(-n2c(=O)c3ccc(C(=O)NCc4ccco4)cc3n(CC(=O)Nc3ccccc3C(F)(F)F)c2=O)cc1	?	.	-	-	.	-
COc1ccc(N(CC(=O)NCCSc2ccccc2)S(C)(=O)=O)cc1	-	-	-	-	-	?
Cc1cc(-c2nc3ncccc3o2)ccc1NC(=O)c1ccc([N+](=O)[O-])o1	-	-	-	-	-	-
SMILES	KB-V1 cytotox	HT1080 IDH1KD tx	ATXN2 expr inh	ATXN viability	HT1080-NT tox	KB-3-1 cytotox
C#CCOCCOCCOCCNc1nc(N2CCN(C(=O)CCCCCCCCCCNC(=O)[C@@H](CCSC)n3cc(CCO)nn3)CC2)nc(N2CCN(C(=O)CCCCCCCCCCNC(=O)[C@H](CCCN=C(N)N)n3cc(C[C@@H](C)CC)nn3)CC2)n1	?	?	?	15.8µM	?	-
O=C(C1CCCCC1)N1CCN(c2ccnc3cc(Cl)ccc23)CC1	?	?	17.8µM	?	-	?
COc1cccc(/C=N/Nc2ncnc3scc(-c4ccccc4)c23)c1OC	-	11.2µM	-	-	20µM	-
COc1ccc(NC(=O)CCN2CCN(CCO)CC2)c(OC)c1	-	.	-	-	.	-
Cc1cc(C)n(-c2nnc(NCc3ccc(Cl)cc3)nn2)n1	-	-	-	-	-	-
Brc1ccc2c(c1)OCCOCCOc1cc(Br)ccc1OCCOCCOCCO2	2.31µM	18.4µM	15.8µM	?	?	?
CCN(CC)c1ccc2c(-c3ccc(S(=O)(=O)O)cc3S(=O)(=O)[O-])c3ccc(=[N+](CC)CC)cc-3oc2c1	?	?	?	13µM	?	?
CCOCCCn1c(=N)c(C(=O)NC2CCCC2)cc2c(=O)n3cccc(C)c3nc21	-	.	-	.	.	-
CC(C)c1ccc(C2c3c(-c4ccccc4O)n[nH]c3C(=O)N2Cc2ccncc2)cc1 (centres undefined)	?	.	-	32µM	.	-
C(=C\c1ccccc1)/CN1CCN(C(CCc2ccccc2)c2nnnn2-c2ccc3c(c2)OCCO3)CC1 (centres undefined)	-	?	-	-	?	-
Cc1ccc(NC(=O)Cn2cccc2)cc1Cl	18µM	-	-	-	-	-
COc1ccccc1N1CCN(c2ncnc3n[nH]c(Br)c23)CC1	?	18.4µM	-	?	?	?
Cc1cc(C(=O)N2CCN(c3cccc(Cl)c3)CC2)n(-c2ccccc2)n1	.	.	-	.	.	.
O=C(Nc1ccc(Br)c(C(F)(F)F)c1)c1ccccc1	16µM	-	-	-	-	-
CCOC(=O)c1cc(OC(=O)c2cc(OC)c(OC)c(OC)c2)n(-c2ccccc2)n1	-	.	-	-	.	-
CCOC(=O)c1nn(-c2ccccc2)c2nc(-c3ccc(OC)cc3)c(C#N)c(=O)n12	23µM	-	-	-	-	?
Cc1c(NC(=O)c2ccc(Cl)cc2)cc(C(C)C)c(O)c1S(=O)(=O)c1ccccc1	-	.	-	-	.	-
COc1cc2c(c(OC)c1OC)-c1ccc(N(C)CC(OC)OC)c(=O)cc1[C@@H](NC(C)=O)CC2	?	0.65µM	-	-	?	0.52µM
Cc1ccc(Cl)cc1-n1ncc2c(NCCCc3ccccc3)ncnc21	?	.	?	32µM	.	?
Cc1ccc(NC(=S)N(CCCN2CCC(C)CC2)Cc2ccco2)cc1C	23.1µM	-	-	-	-	-
CCCOc1ccc(-c2nn(-c3ccccc3)cc2C2NC(=O)NC(C)=C2C(=O)OC(C)C)cc1 (centres undefined)	?	.	-	-	.	-
O=C(Nc1nnc(-c2ccc3c(c2)CCCC3)o1)c1ccc(Cl)cc1Cl	-	-	?	39.8µM	?	?
